Measured values: PubChem BioAssay AID1159580 (chemical genetic matrix, 2015)
Out of some 5,500 compounds screened, about 2,000 (36%) were called active. Another 18% or so got no clear call; they are omitted. Cut-off read from the data, not from the text of the source: active = normalized growth mostly below about 0.91 (no sharp cut-off); inconclusive = no clear call, values can overlap the other calls; inactive = mostly above about 0.92. Some of the results follow.

Assay: chemical genetic growth profiling, strain panel (AID 1159580);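 note: tested at 20 µM; growth read once vehicle control cultures reached saturation at 30 °C; 1 = growth at the plate median or of vehicle wells; lower values mean less growth of the strain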
Conditions: growth OD

Measured: normalized growth

CC(=O)OCC(=O)[C@@]1(O)CCC2C3CCC4=CC(=O)C=CC4(C)C3[C@@H](O)C[C@@]21C (stereo partly drawn)
inactive: S. cerevisiae deletion strains, locus YKL009W, strain mrt4, stronger effect = lower value 1.07 | S. cerevisiae deletion strains, locus YKL068W, stronger effect = lower value 1.01 | S. cerevisiae deletion strains, locus YKL085W, strain MDH1 (second series), stronger effect = lower value 1.01 | S. cerevisiae deletion strains, locus YKL085W, strain MDH1, stronger effect = lower value 1.01 | S. cerevisiae deletion strains, locus YKL160W, strain elf1, stronger effect = lower value 0.973 | S. cerevisiae deletion strains, locus YKL190W, strain CNB1, stronger effect = lower value 1.02 | S. cerevisiae deletion strains, locus YKR001C, strain vps1, stronger effect = lower value 1.02 | S. cerevisiae deletion strains, locus YKR026C, strain gcn3, stronger effect = lower value 0.985 | S. cerevisiae deletion strains, locus YKR091W, strain srl3, stronger effect = lower value 1 | S. cerevisiae deletion strains, locus YLL001W, strain dnm1, stronger effect = lower value 0.953 | S. cerevisiae deletion strains, locus YLL026W, stronger effect = lower value 0.99 | S. cerevisiae deletion strains, locus YLL041C, strain sdh2, stronger effect = lower value 0.998 | S. cerevisiae deletion strains, locus YLR027C, strain aat2, stronger effect = lower value 0.991 | S. cerevisiae deletion strains, locus YLR039C, strain RIC1, stronger effect = lower value 1.04 | S. cerevisiae deletion strains, locus YLR058C, strain SHM2, stronger effect = lower value 0.998 | S. cerevisiae deletion strains, locus YLR102C, strain apc9, stronger effect = lower value 1.01 | S. cerevisiae deletion strains, locus YLR113W, strain HOG1, stronger effect = lower value 0.999 | S. cerevisiae deletion strains, locus YLR221C, strain rsa3, stronger effect = lower value 1.01 | S. cerevisiae deletion strains, locus YLR258W, strain gsy2, stronger effect = lower value 1 | S. cerevisiae deletion strains, locus YLR262C, strain YPT6 (second series), stronger effect = lower value 0.967 | S. cerevisiae deletion strains, locus YLR262C, strain YPT6, stronger effect = lower value 1.04 | S. cerevisiae deletion strains, locus YLR268W, strain sec22, stronger effect = lower value 1.03 | S. cerevisiae deletion strains, locus YLR320W, strain mms22, stronger effect = lower value 0.982 | S. cerevisiae deletion strains, locus YLR330W, strain CHS5, stronger effect = lower value 1.01 | S. cerevisiae deletion strains, locus YLR342W, strain FKS1 (second series), stronger effect = lower value 1.02 | S. cerevisiae deletion strains, locus YLR342W, strain FKS1, stronger effect = lower value 0.992 | S. cerevisiae deletion strains, locus YLR357W, strain rsc2, stronger effect = lower value 0.997 | S. cerevisiae deletion strains, locus YLR370C, strain arc18, stronger effect = lower value 0.984 | S. cerevisiae deletion strains, locus YLR371W, strain rom2, stronger effect = lower value 1.02 | S. cerevisiae deletion strains, locus YLR384C, strain iki3, stronger effect = lower value 0.973 | S. cerevisiae deletion strains, locus YLR418C, strain cdc73, stronger effect = lower value 1.02 | S. cerevisiae deletion strains, locus YML016C, strain PPZ1, stronger effect = lower value 1.01 | S. cerevisiae deletion strains, locus YML032C, strain rad52, stronger effect = lower value 1.03 | S. cerevisiae deletion strains, locus YML120C, strain ndi1, stronger effect = lower value 0.995 | S. cerevisiae deletion strains, locus YML124C, strain tub3, stronger effect = lower value 1.02 | S. cerevisiae deletion strains, locus YMR058W, strain fet3, stronger effect = lower value 0.992 | S. cerevisiae deletion strains, locus YMR078C, strain ctf18, stronger effect = lower value 1.01 | S. cerevisiae deletion strains, locus YMR125W, strain sto1, stronger effect = lower value 1 | S. cerevisiae deletion strains, locus YMR129W, stronger effect = lower value 0.993 | S. cerevisiae deletion strains, locus YMR205C, strain PFK2, stronger effect = lower value 0.99 | S. cerevisiae deletion strains, locus YMR223W, strain ubp8, stronger effect = lower value 1.02 | S. cerevisiae deletion strains, locus YMR231W, strain pep5, stronger effect = lower value 0.992 | S. cerevisiae deletion strains, locus YMR263W, strain SAP30, stronger effect = lower value 1 | S. cerevisiae deletion strains, locus YMR307W, strain GAS1, stronger effect = lower value 1.02 | S. cerevisiae deletion strains, locus YNL067W, strain RPL9B, stronger effect = lower value 1 | S. cerevisiae deletion strains, locus YNL071W, strain lat1, stronger effect = lower value 1.01 | S. cerevisiae deletion strains, locus YNL128W, strain TEP1, stronger effect = lower value 1.01 | S. cerevisiae deletion strains, locus YNL153C, strain GIM3, stronger effect = lower value 1 | S. cerevisiae deletion strains, locus YNL183C, strain NPR1, stronger effect = lower value 0.959 | S. cerevisiae deletion strains, locus YNL209W, strain ssb2, stronger effect = lower value 1 | S. cerevisiae deletion strains, locus YNL233W, strain BNI4, stronger effect = lower value 1.02 | S. cerevisiae deletion strains, locus YNL248C, strain rpa49, stronger effect = lower value 0.989 | S. cerevisiae deletion strains, locus YNL250W, strain rad50, stronger effect = lower value 1.01 | S. cerevisiae deletion strains, locus YNL271C, strain bni1, stronger effect = lower value 1.02 | S. cerevisiae deletion strains, locus YNL298W, strain CLA4, stronger effect = lower value 1.02 | S. cerevisiae deletion strains, locus YNL307C, strain MCK1, stronger effect = lower value 1.02 | S. cerevisiae deletion strains, locus YNL322C, strain KRE1 (second series), stronger effect = lower value 0.992 | S. cerevisiae deletion strains, locus YNR049C, strain mso1, stronger effect = lower value 0.997 | S. cerevisiae deletion strains, locus YNR052C, strain pop2, stronger effect = lower value 1.01 | S. cerevisiae deletion strains, locus YOL006C, strain TOP1, stronger effect = lower value 1.06 | S. cerevisiae deletion strains, locus YOL012C, strain htz1 0.982 | S. cerevisiae deletion strains, locus YOL147C, strain pex11, stronger effect = lower value 1.01 | S. cerevisiae deletion strains, locus YOR001W, strain rrp6, stronger effect = lower value 0.98 | S. cerevisiae deletion strains, locus YOR061W, strain CKA2, stronger effect = lower value 1.01 | S. cerevisiae deletion strains, locus YOR069W, strain VPS5, stronger effect = lower value 1 | S. cerevisiae deletion strains, locus YOR070C, strain gyp1, stronger effect = lower value 0.999 | S. cerevisiae deletion strains, locus YOR080W, strain dia2, stronger effect = lower value 0.984 | S. cerevisiae deletion strains, locus YOR083W, strain WHI5, stronger effect = lower value 0.965 | S. cerevisiae deletion strains, locus YOR106W, strain vam3, stronger effect = lower value 0.973 | S. cerevisiae deletion strains, locus YOR136W, strain idh2, stronger effect = lower value 1.02 | S. cerevisiae deletion strains, locus YOR144C, strain elg1, stronger effect = lower value 1.02 | S. cerevisiae deletion strains, locus YOR184W, strain ser1, stronger effect = lower value 1.01 | S. cerevisiae deletion strains, locus YOR231W, strain MKK1, stronger effect = lower value 0.999 | S. cerevisiae deletion strains, locus YOR265W, strain rbl2, stronger effect = lower value 1 | S. cerevisiae deletion strains, locus YOR270C, strain vph1, stronger effect = lower value 1.01 | S. cerevisiae deletion strains, locus YOR290C, strain snf2, stronger effect = lower value 1.01 | S. cerevisiae deletion strains, locus YOR316C, strain cot1, stronger effect = lower value 1.02 | S. cerevisiae deletion strains, locus YPL051W, strain arl3, stronger effect = lower value 0.986 | S. cerevisiae deletion strains, locus YPL078C, strain atp4, stronger effect = lower value 0.97 | S. cerevisiae deletion strains, locus YPL106C, strain sse1, stronger effect = lower value 1.01 | S. cerevisiae deletion strains, locus YPL240C, strain hsp82, stronger effect = lower value 0.98 | S. cerevisiae deletion strains, locus YPL256C, strain CLN2, stronger effect = lower value 0.96 | S. cerevisiae deletion strains, locus YPR119W, strain clb2, stronger effect = lower value 1.01 | S. cerevisiae deletion strains, locus YPR141C, strain kar3, stronger effect = lower value 1.02 | S. cerevisiae deletion strains, locus YPR163C, strain tif3, stronger effect = lower value 1.02 | S. cerevisiae deletion strains, locus YPR167C, strain met16, stronger effect = lower value 1.02 | S. cerevisiae deletion strains, strain wtn01, stronger effect = lower value 1.01 | S. cerevisiae strains, strain wild type, stronger effect = lower value 1
